In test [1] the test system is Wnt5a (protein binding on small-molecule microarray). The test is described as follows: Wnt5a binders on small-molecule microarray, primary screen, biophysical, 635/667 nm fluorescence (AID 1142).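 Note: fluorescence read at 667 nm with signal to noise per printed feature.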 The note with it: 635 nm fluorescence, higher = more signal.
The nature of test [2]: cell viability in Huh7 cells, primary screen, cytotoxicity control for HCV replication inhibitor project, CellTiter-Glo luminescence, basal, 48 h (AID 1143).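 Note: Huh7 hepatoma cells carrying a hepatitis C replication reporter with no stimulus; test concentration not given here.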 Conditions: Huh7 HCV replicon, higher = more signal, called active from +8 up or from −8 down. In general terms: Cellular ATP, detected with luciferase, serves as a proxy for viable cell number.
Test [3] can be described thus: P. aeruginosa biofilm formation inhibitors, primary screen, PAO1 strain, BacTiter-Glo luminescence, LB-PBS (AID 1144). The note with it: 12 h, higher = more signal.
Test [4] in a line: CREB reporter modulators without forskolin, primary screen, cell-based, PC12, CRE-LacZ reporter, unstimulated (AID 1145). The note with it: no forskolin, luminescence, 4.5 h, higher = more signal, called active from +8 up or from −8 down.
A short description of test [5]: CREB reporter modulators under forskolin, primary screen, cell-based, PC12, CRE-LacZ reporter, forskolin-stimulated (AID 1146).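 Note: PC12 cells with 6xCRE LacZ reporter stimulated by forskolin 10 µM; beta-galactosidase reporter signal reflecting CREB driven transcription.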 The note with it: luminescence, 4.5 h, higher = more signal, called active from +8 up or from −8 down.
Test [6] has as its target Streptavidin (Streptomyces avidinii) (UniProt P22629). In words: streptavidin binders on small-molecule microarray, primary screen, artefact control for SMM compound annotation, biophysical, 635/667 nm fluorescence (AID 1147).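 Note: signal reflects streptavidin binding to arrayed compounds as a control protein.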 Conditions: streptavidin binding, higher = more signal.
A short description of test [7]: small-molecule binders of probe aInhba, primary screen, biochemical, small-molecule microarray, 635/667 nm fluorescence (AID 1148).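 Note: score merges 667nm spot fluorescence with signal-to-noise for antibody binding to printed compounds.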 Conditions: higher = more signal.
The target of test [8] is Torsin-1A (Homo sapiens) (UniProt O14656). The test is described as follows: torsin A binders from cell lysate, primary screen, small-molecule microarray, wild-type, 635/667 nm (AID 1149). Conditions: COS7 hTOR1A-WT lysate, 635 nm fluorescence, higher = more signal.
The target is the same in test [9]. The test is described as follows: small-molecule binders of mutant TOR1A in lysate, primary screen, cell lysate, small-molecule microarray, COS7 lysate, 635/667 nm fluorescence (AID 1150).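 Note: score pools 667 nm emission and signal to noise measuring lysate protein binding.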 The note with it: COS7 hTOR1A mutant lysate, 635 nm fluorescence, higher = more signal.
Test [10] has as its system Sonic hedgehog protein (Shh). In words: small-molecule binders of Shh protein, primary screen, biochemical, small-molecule microarray, 635/667 nm fluorescence (AID 1151).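 Note: Shh protein binding to compounds spotted on small-molecule microarray slides; score combines spot fluorescence intensity with signal-to-noise across triplicate slides.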 Conditions: small-molecule microarray binding, 635 nm fluorescence; higher = more signal.
Test [11] can be described thus: E. coli DRC41 culture turbidity changes, primary screen, E. coli filamentation inducer project, strain DRC41, OD650, 48 h (AID 1152).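 Note: E. coli MC1000 strain DRC41 lacking acrAB efflux pump and sulA.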 The note with it: E. coli DRC41 (acrAB sulA), higher = more signal, called active from +8 up or from −8 down.
A short description of test [12]: small-molecule binders of probe aLefty1, primary screen, biochemical, small-molecule microarray, 635/667 nm fluorescence (AID 1153).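 Note: score merges spot fluorescence with signal-to-noise ratio from the scanned slide images.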 The note with it: higher = more signal.
A short description of test [13]: PSAC antagonists in infected red cells, primary screen, cell-based, P. falciparum Indochina, OD700, 1 h (AID 1154). Conditions: P. falciparum Indochina infected RBC osmotic lysis, higher = more signal, called active from +8 up or from −8 down.
A short description of test [14]: PSAC antagonists in infected red cells, primary screen, cell-based, P. falciparum Indochina, OD700, 2 h (AID 1155).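 Note: lysis reports solute entry through the parasite surface anion channel PSAC; channel blockers reduce lysis of infected cells.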 Conditions: P. falciparum Indochina infected erythrocytes, osmotic lysis OD700; higher = more signal, called active from +8 up or from −8 down.
The nature of test [15]: osmotic lysis modulators in infected erythrocytes, primary screen, PSAC antagonist project, cell-based, P. falciparum Indochina, OD700, 3 h (AID 1156). Conditions: higher = more signal, called active from +8 up or from −8 down.
Test [16] is described as follows: PSAC antagonists in infected red cells, primary screen, cell-based, P. falciparum Indochina, OD700, 18 h (AID 1157). Conditions: P. falciparum Indochina infected erythrocytes, osmotic lysis OD700, 18 h; higher = more signal, called active from +8 up or from −8 down.
Test [17] can be described thus: modulators of S6 phosphorylation in cells, primary screen, cell-based, A549, cytoblot, luminescence, serum-stimulated (AID 1158).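 Note: serum-stimulated A549 lung adenocarcinoma cells; signal is phosphorylated S6 detected by cytoblot immunostaining with HRP secondary.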 The note with it: A549 phospho-S6 cytoblot, 5 h, higher = more signal.
Test [18] deals with NADPH oxidase 2 (Homo sapiens) (UniProt P04839). The test is described as follows: NOX2-dependent H2O2 signal modulators, primary screen, NOX inhibitor project, cell-based, HEK293-NOX2, PMA-stimulated, Amplex Red fluorescence (AID 1159). Note: test concentration not given here. Conditions: 45 min, higher = more signal, called active from +8 up or from −8 down.
Test [19] has as its target NADPH oxidase 4 (Homo sapiens) (UniProt Q9NPH5). The test is described as follows: NOX4-dependent H2O2 signal modulators, primary screen, NOX inhibitor project, cell-based, HEK293-NOX4, tetracycline-induced, Amplex Red fluorescence (AID 1160). The note with it: 45 min, higher = more signal, called active from +8 up or from −8 down.
In test [20] the target is NADPH oxidase 5 (Homo sapiens) (UniProt Q96PH1). The test is described as follows: NOX5-dependent H2O2 signal modulators, primary screen, NOX inhibitor project, cell-based, HEK293-NOX5, Amplex Red fluorescence (AID 1161). Conditions: HEK293-NOX5, ionomycin, 45 min, higher = more signal.

Active and inactive are the calls of the source. Unless noted, the rule behind the calls is not given here.

Sequence of Streptavidin (Streptomyces avidinii) (P22629 whole entry, looked up): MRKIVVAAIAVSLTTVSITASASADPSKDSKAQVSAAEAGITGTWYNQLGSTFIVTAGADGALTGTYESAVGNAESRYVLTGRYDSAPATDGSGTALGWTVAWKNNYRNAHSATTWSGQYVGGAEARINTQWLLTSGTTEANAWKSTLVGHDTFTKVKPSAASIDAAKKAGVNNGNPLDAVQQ
Sequence of NADPH oxidase 2 (Homo sapiens) (P04839 whole entry, looked up): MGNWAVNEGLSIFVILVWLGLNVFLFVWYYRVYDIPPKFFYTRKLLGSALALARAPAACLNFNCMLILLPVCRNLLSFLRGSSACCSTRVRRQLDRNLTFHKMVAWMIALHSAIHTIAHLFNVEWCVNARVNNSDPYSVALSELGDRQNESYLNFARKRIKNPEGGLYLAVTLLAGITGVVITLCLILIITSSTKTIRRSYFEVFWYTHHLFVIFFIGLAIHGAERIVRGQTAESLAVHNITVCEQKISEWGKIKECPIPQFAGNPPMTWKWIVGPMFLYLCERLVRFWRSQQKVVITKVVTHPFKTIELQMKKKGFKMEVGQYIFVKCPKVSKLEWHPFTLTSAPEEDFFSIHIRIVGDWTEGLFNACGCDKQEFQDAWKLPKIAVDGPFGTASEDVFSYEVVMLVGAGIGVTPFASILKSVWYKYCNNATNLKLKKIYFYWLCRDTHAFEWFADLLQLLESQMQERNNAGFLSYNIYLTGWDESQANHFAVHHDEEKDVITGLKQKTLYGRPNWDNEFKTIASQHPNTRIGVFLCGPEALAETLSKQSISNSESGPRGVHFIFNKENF
Sequence of Torsin-1A (Homo sapiens) (O14656 whole entry, looked up): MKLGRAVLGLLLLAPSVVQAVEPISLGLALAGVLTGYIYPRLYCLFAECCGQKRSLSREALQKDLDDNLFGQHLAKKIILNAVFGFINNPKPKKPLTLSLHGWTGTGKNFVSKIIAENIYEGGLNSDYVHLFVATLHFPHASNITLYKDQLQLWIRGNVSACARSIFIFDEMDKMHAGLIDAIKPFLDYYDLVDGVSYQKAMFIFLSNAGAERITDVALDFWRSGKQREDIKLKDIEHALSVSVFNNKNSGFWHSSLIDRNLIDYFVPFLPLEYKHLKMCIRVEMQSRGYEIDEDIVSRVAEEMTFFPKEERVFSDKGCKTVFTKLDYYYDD
Sequence of NADPH oxidase 4 (Homo sapiens) (Q9NPH5 whole entry, looked up): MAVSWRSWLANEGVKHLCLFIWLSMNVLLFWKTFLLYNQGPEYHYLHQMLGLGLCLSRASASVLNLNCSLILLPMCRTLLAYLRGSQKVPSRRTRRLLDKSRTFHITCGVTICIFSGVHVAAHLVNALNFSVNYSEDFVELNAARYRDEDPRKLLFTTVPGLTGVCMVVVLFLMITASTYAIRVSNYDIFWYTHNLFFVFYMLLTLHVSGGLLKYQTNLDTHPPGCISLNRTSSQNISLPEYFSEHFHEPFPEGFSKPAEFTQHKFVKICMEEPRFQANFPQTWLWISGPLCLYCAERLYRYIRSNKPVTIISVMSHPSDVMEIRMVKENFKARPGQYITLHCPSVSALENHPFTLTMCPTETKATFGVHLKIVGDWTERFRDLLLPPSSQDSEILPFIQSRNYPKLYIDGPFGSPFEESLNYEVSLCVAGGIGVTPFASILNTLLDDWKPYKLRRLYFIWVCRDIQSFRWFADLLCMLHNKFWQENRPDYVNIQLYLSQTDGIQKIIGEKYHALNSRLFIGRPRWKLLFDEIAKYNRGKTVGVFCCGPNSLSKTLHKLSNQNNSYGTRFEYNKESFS
Sequence of NADPH oxidase 5 (Homo sapiens) (Q96PH1 whole entry, looked up): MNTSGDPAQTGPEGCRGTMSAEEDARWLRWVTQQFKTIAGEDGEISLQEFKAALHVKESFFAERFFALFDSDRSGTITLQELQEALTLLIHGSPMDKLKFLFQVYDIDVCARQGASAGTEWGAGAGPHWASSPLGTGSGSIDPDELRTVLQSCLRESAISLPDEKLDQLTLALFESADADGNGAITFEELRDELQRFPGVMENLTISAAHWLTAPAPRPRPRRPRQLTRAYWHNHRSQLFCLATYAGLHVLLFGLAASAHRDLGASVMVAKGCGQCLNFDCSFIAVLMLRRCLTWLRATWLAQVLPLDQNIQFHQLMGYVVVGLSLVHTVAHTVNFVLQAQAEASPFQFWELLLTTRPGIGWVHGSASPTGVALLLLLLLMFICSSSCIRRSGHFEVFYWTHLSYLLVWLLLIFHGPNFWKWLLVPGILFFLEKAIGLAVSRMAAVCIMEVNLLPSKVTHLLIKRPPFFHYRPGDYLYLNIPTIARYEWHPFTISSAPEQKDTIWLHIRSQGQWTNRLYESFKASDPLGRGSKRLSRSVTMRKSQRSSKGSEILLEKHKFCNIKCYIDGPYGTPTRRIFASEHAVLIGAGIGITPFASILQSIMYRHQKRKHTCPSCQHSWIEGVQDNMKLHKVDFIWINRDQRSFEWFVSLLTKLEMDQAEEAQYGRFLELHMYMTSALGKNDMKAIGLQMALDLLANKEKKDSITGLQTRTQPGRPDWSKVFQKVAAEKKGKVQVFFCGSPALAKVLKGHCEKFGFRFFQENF

Turning to `NC(=O)NCC#Cc1ccc2c(c1)[C@]1(C(=O)N2)[C@H](C(=O)N2CCN(c3ncccn3)CC2)[C@H]2C(=O)O[C@H](c3ccccc3)[C@H](c3ccccc3)N2[C@@H]1c1ccc(O)cc1`, the composite z-score is 0.364 in [1]; 0.328 in [6]; -0.352 in test [7]; 0.0312 with Torsin-1A (Homo sapiens) [8]; 0.377 with Torsin-1A (Homo sapiens) [9]; 0.905 in test [10]. The same compound showed a composite z-score in [12] of 0.141. Moreover, the z-score was -0.0243 (inactive) in [2]; 0.407 (inactive) in test [3]; -0.467 (inactive) in test [4]; -0.43 (inactive) in [5]; -1.08 (inactive) in test [11]; -0.362 (inactive) in test [13]. Moreover, the z-score was -0.136 (inactive) in test [14]; 0.174 (inactive) in test [15]; -0.302 (inactive) in [16]; 0.435 in test [17]; 1.13 (inactive) in test [18]; 0.162 (inactive) in [19]. This compound also returned a z-score in test [20] of 0.437.
In the case of `Cc1ccc(F)cc1S(=O)(=O)N[C@@H]1CCN(Cc2ccc(Br)cc2)C1`, the composite z-score is -0.144 in [1]; 0.165 in test [6]; -0.0986 in [7]; 0.476 in the test with Torsin-1A (Homo sapiens) [8]; 0.495 with Torsin-1A (Homo sapiens) [9]; 1.29 in test [10]. Moreover, the composite z-score in test [12] was -0.0099. Moreover, the z-score in test [2] is -3.58 (inactive); in [3], 0.767 (inactive); in test [4], 0.764 (inactive); in [5] it was -1.64 (inactive); in test [11], -1.98 (inactive); in test [13] it was 2.63 (inactive). The z-score is 1.24 (inactive) in test [14]; 0.759 (inactive) in test [15]; 0.55 (inactive) in [16]; -0.166 in test [17]; -0.955 (inactive) in [18]; -0.846 (inactive) in [19]. In [20], this compound registered a z-score of -2.15.
As to `COC(=O)[C@@]1(Cc2ccc(OC)cc2)[C@H]2c3cc(C(=O)N(C)C)n(Cc4ccc(C)o4)c3C[C@H]2CN1C(=O)c1ccccc1`, the composite z-score in test [1] was 0.331; in test [6], 0.57; in test [7], 0.112; in the test with Torsin-1A (Homo sapiens) [8], -0.0657; with Torsin-1A (Homo sapiens) [9] it was 0.567; in [10], -0.797. This compound had a composite z-score in test [12] of 0.346. Besides, the z-score in test [2] is -1.93 (inactive); in [3] it was 1.15 (inactive); in test [4], -0.568 (inactive); in [5], -0.46 (inactive); in [11], -0.155 (inactive); in [13], 4.12 (inactive). Also, the z-score is 0.057 (inactive) in [14]; 1.3 (inactive) in [15]; 0.594 (inactive) in [16]; 1.5 in test [17]; -0.351 (inactive) in test [18]; -0.0809 (inactive) in test [19]. The compound further registered a z-score in [20] of -3.41.
For the compound `[N-]=[N+]=Nc1ccccc1[C@@H]1OC(c2ccc(OCCCO)cc2)=N[C@]1(Cc1ccccc1)C(=O)O`, the composite z-score in [1] was 0.343; in test [6] it was 0.723; in test [7] it was 0.207; with Torsin-1A (Homo sapiens) [8], 0.0692; in the test with Torsin-1A (Homo sapiens) [9] it was 0.285; in test [10], -0.0767. In test [12], the composite z-score is 0.433. Besides, the z-score is -0.626 (inactive) in [2]; 0.693 (inactive) in [3]; 1.05 (inactive) in [4]; -1.43 (inactive) in test [5]; 0.78 (inactive) in test [11]; 33.2 (active) in test [13]. Besides, the z-score is 30 (active) in test [14]; 3.46 (inactive) in test [15]; 8.04 (active) in test [16]; -0.465 in test [17]; -1.61 (inactive) in test [18]; 1.27 (inactive) in test [19]. The z-score in [20] is -0.586.
